# According to PubChem BioAssay (NCI):
# The panel holds about 83,000 compounds, 20% with a hit somewhere; the sample as a whole holds those more often.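 Single-concentration screen, 48 h exposure, 96-well plates. Endpoint: percent growth. Below 10 = active.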 Values without a mark were called inactive. Activity calls are given as the source filed them.
# How the values were obtained:
# Assay in all cases: NCI-60 one-dose screen, 48 h (100 = growth as untreated, 0 = no growth, -100 = all killed)
# Details in all cases: 10 µM unless noted
# NCI-H23 lung = system: NCI-H23 lung
# NCI-H226 lung = system: NCI-H226 lung
# NCI-H322M lung = system: NCI-H322M lung
# HOP-62 NSCLC = system: HOP-62 NSCLC
# NCI-H460 lung = system: NCI-H460 lung
# HOP-92 NSCLC = system: HOP-92 NSCLC
# A549/ATCC NSCLC = system: A549/ATCC NSCLC
# 786-0 renal = system: 786-0 renal
# COLO 205 colon = system: COLO 205 colon
# DU-145 prostate = system: DU-145 prostate
# K-562 leukemia = system: K-562 leukemia
# MALME-3M melanoma = system: MALME-3M melanoma
# MDA-MB-231 breast = system: MDA-MB-231 breast
# RXF 393 renal = system: RXF 393 renal
# SF-268 CNS = system: SF-268 CNS
# SF-295 CNS = system: SF-295 CNS
# SF-539 CNS = system: SF-539 CNS
# UACC-257 melanoma = system: UACC-257 melanoma
# M14 melanoma = system: M14 melanoma
# NCI-H522 lung = system: NCI-H522 lung
Compound,growth (NCI-H23 lung) [%],growth (NCI-H226 lung) [%],growth (NCI-H322M lung) [%],growth (HOP-62 NSCLC) [%],growth (NCI-H460 lung),growth (HOP-92 NSCLC),growth (A549/ATCC NSCLC) [%],growth (786-0 renal),growth (COLO 205 colon),growth (DU-145 prostate) [%],growth (K-562 leukemia),growth (MALME-3M melanoma),growth (MDA-MB-231 breast),growth (RXF 393 renal),growth (SF-268 CNS),growth (SF-295 CNS) [%],growth (SF-539 CNS),growth (UACC-257 melanoma) [%],growth (M14 melanoma),growth (NCI-H522 lung) [%]
CC(C)n1cnc2c(=S)nc[nH]c21,114,107,112,108,111%,103%,126,113%,114%,111,69.9%,156%,118%,121%,101%,90.1,99.6%,120,109%,
CC/C(=C(/c1ccc(Cl)cc1)c1ccc(OCCN2CCCC2)cc1)c1ccc(OC)cc1,52.9,89,79.7,92.6,37.6%,67%,61.9,71.9%,,86.3,5% (active),79.8%,80.2%,67%,87.1%,66,82.6%,74.8,50.3%,82.7
O=C(c1ccc(-c2ccccc2)cc1)c1ccc([N+](=O)[O-])cc1,103,98.5,115,111,109%,90.6%,114,99.9%,111%,121,69.8%,163%,90.8%,109%,102%,83.6,107%,121,94.5%,
CN(C)CCNC(=O)c1cccc(-c2cnc3ccc(-c4ccc5c(c4)OCO5)nn23)c1,69.2,75.3,58.6,88.4,4.35% (active),72.4%,87,74.2%,74.8%,66.5,1.77% (active),88.7%,77.9%,42.3%,76.7%,106,66.9%,108,67.7%,
COc1ccc(/C=C2\COc3ccc(O)c(O)c3C2=O)cc1,33.2,67.4,47.9,10.8,19.2%,-6.45% (active),38.1,-40.9% (active),66.2%,19.4,13.4%,-26.3% (active),-11.4% (active),2.29% (active),2.86% (active),48.5,-36.9% (active),14.8,8.06% (active),
COC(=O)c1n[nH]c2ccc3nc(-c4cn[nH]c4C(F)(F)F)c4c(c3c12)CCCC4,56,51.6,45.1,46.9,29.3%,30.9%,39,35.5%,3.9% (active),49.1,72.9%,28.9%,38.6%,37.9%,54.8%,48.7,27.4%,28.9,11%,
CCN(CC)CCSc1nc(-c2ccccc2)c(C#N)c(=O)[nH]1,68.9,116,122,55,118%,120%,113,97.7%,94.9%,112,129%,140%,116%,118%,102%,105,100%,111,111%,
C=CCn1cc(-c2nc3ccccc3s2)c2cc(-c3ccc4c5c(cccc35)C(=O)N(N)C4=O)ccc21,88.2,89.8,96.9,90.2,98.9%,93.7%,105,99.3%,109%,110,107%,101%,83.1%,106%,89.5%,99.1,101%,104,94.5%,
